What all share (experiment): NCI-60 one-dose screen, 48 h (100 = growth as untreated, 0 = no growth, -100 = all killed)
What all share (details): 10 µM

Test [1] concerns K-562 leukemia.
In test [2] the test system is MALME-3M melanoma.
For test [3], the system named is MDA-MB-231 breast.
In test [4] the test system is RXF 393 renal.
Test [5] concerns SF-268 CNS.
Test [6] has as its system SF-295 CNS.
Test [7] concerns SF-539 CNS.
Test [8] deals with UACC-257 melanoma.
Test [9] concerns M14 melanoma.
For test [10], the system named is HCT-15 colon.

About 83,000 compounds went through this panel and 20% of them were active in at least one assay; those are over-represented in the sample as a whole.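 For each line, cells grew in 96-well plates with the test compound present at a single concentration for 48 hours.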 Unmarked numbers belong to inactive results. Activity calls are given as the source filed them. The calls were made as follows: active = growth percent below 10; inactive = the rest.

On to `O=C(C[P+](c1ccccc1)(c1ccccc1)c1ccccc1)C[P+](c1ccccc1)(c1ccccc1)c1ccccc1`, for which the growth in [1] was -34.2% (active); in test [2], -86.5% (active); in [3] it was -71.3% (active); in [4], -70.2% (active); in [5], -86.3% (active); in test [6] it was -72.4% (active). For the same compound, the growth was -98.2% (active) in test [7], -82.3% (active) in test [8], -75.4% (active) in test [9] and -77.6% (active) in [10].

With `CC/C(=C(/c1ccc(OCCN(C)C)cc1)c1ccc(OC(=O)CCCCC(=O)c2c(C)[nH]c(/C=C3\N=C(c4ccc[nH]4)C=C3OC)c2C)cc1)c1ccccc1`, the growth in test [1] is 7.12% (active); in [2] it was 39.5%; in test [3] it was -17.5% (active); in test [4], 37.2%; in [5] it was 51.5%; in test [6], 72.6%. In addition, the growth in [7] is 78.6%; in test [8] it was 90.1%; in test [9] it was -1.63% (active); in test [10] it was 27.1%.

As to `c1ccc(CNc2ncnc3scc(-c4cccs4)c23)nc1`, the growth in test [1] is 42.7%; in test [2], 89.5%; in test [3], 59.9%; in test [4], 73.6%; in [5], 79.7%; in [6], 41.2%. For the same compound, the growth in test [7] is 72.7%; in test [8], 46.1%; in test [9] it was 70.7%; in [10], 76%.

As for `COc1cc(/C=C\c2cc(OC)c(OC)c(OC)c2)cc(NS(=O)(=O)c2ccc(Cl)cc2)c1OC`, the growth in test [1] is 11.2%; in test [2], 71.9%; in test [3], 24%; in [4], -4.53% (active); in test [5], 39.7%; in test [6], 10.9%. The growth in test [7] was -23.9% (active); in [8], 45.2%; in [9], 18.8%; in test [10], 20%.

On to `COc1cc(C(=O)/C=C/c2cc(-c3cc(OC)c(OC)c(OC)c3)n[nH]2)cc(OC)c1OC`, for which the growth is 4.46% (active) in test [1]; -56% (active) in test [2]; 3.71% (active) in test [3]; -84.3% (active) in test [4]; 4.97% (active) in test [5]; 135% in test [6]. In addition, the growth in [7] was -56.2% (active); in [8] it was -1.5% (active); in [9], 6.7% (active); in test [10], 3.63% (active).

Take `N#Cc1cccc(OCc2nc(N)nc(N)c2-c2ccc(Cl)c(Cl)c2)c1`: the growth was 14.6% in [1]; 33.6% in [2]; 51.4% in test [3]; 43.7% in test [4]; 28.4% in test [5]; -7% (active) in test [6]. For the same compound, the growth was 22.6% in [7], 11.1% in test [8], 23.2% in test [9] and 17.7% in test [10].

For the compound `CCCCCCCNc1nc(C=O)ncc1-c1ccc(C(F)(F)F)cc1`, the growth in test [1] was 89.4%; in [2] it was 86.8%; in test [3] it was 117%; in test [4] it was 97%; in [5], 98.8%; in test [6] it was 103%. Besides, the growth in test [7] is 107%; in [8], 107%; in test [9], 102%; in test [10] it was 97.6%.

For `N=C(N)c1ccc(-c2ccc(-c3cccs3)o2)cc1`, the growth was -13.1% (active) in test [1]; -72.4% (active) in test [2]; 0.444% (active) in test [3]; 39% in test [4]; 61.6% in [5]; -52.3% (active) in test [6]. The growth was 77.9% in test [7], -47.3% (active) in test [8], -27.4% (active) in test [9] and -10.2% (active) in test [10].

As for `O=C1N=NC2=C1c1c3ccccc3c(O)n1CC2`, the growth was 93% in test [1]; 109% in test [2]; 107% in test [3]; 106% in test [4]; 108% in [5]; 99.4% in test [6]. Moreover, the growth in test [7] is 94.9%; in test [8] it was 8.27% (active); in [9] it was 93.2%; in [10], 113%.

In the case of `N#CSCC1CC(O)(c2ccccc2)CC(c2ccc(Cl)cc2)O1` (stereo not given), the growth is 44.8% in [1]; 7.26% (active) in test [2]; 60.8% in [3]; 9.83% (active) in test [4]; 34.6% in [5]; 46.6% in test [6]. In addition, the growth in test [7] is 58.8%; in test [8], 87.8%; in [9], 9.35% (active); in test [10], 58.8%.

Regarding `CC1CN(Cc2ccccc2)C(=O)NC1=O` (stereo not given), the growth in [1] was 108%; in test [2], 106%; in [3], 107%; in [4], 124%; in test [5] it was 103%; in [6], 126%. Further, the growth in [7] was 107%; in test [8] it was 102%; in test [9], 111%; in test [10], 112%.

As for `COc1ccc(N2C(=O)C3c4[nH]c5ccc(OCc6ccccc6)cc5c4C4CCC(C(C)C)CC4C3C2=O)cc1` (stereo not given), the growth in [1] is 117%; in [2], 107%; in test [3] it was 101%; in test [4] it was 102%; in [5] it was 96.7%; in [6], 114%. Besides, the growth was 118% in [7], 96.1% in test [8], 124% in test [9] and 16.3% in test [10].

Turning to `CN(C)c1ccc(Cc2ccc(N(C)C)cc2Cl)c(Cl)c1`, the growth in test [1] was 90.2%; in test [2], 91.9%; in test [3], 109%; in [4], 93.2%; in [5], 103%; in [6], 116%. Further, the growth in test [7] was 108%; in [8], 110%; in test [9] it was 107%; in test [10] it was 101%.

As for `O=C(CCCCCCC(=O)Nc1cccnc1)NO`, the growth in test [1] was 5.89% (active); in [2] it was -23.1% (active); in [3], 66.4%; in test [4], 17.6%; in [5] it was 41.5%; in test [6], 73.6%. Besides, the growth in test [7] is 50%; in test [8] it was 78.4%; in test [9], 29.6%; in test [10], 93.1%.

As to `COc1ccc(-c2nn(-c3cccc(NC(=O)c4ccc(N5CCOCC5)c(C(F)(F)F)c4)c3)cc2-c2ccncc2)cc1Cl`, the growth is 23.6% in [1]; 48.7% in test [2]; 66.4% in test [3]; 18.7% in test [4]; 70.7% in test [5]; 9.97% (active) in test [6]. Further, the growth is 41% in test [7], 67.8% in test [8], 65% in test [9] and 53.5% in test [10].

Regarding `CCN1CCCC1CNC(=O)c1ncc(-c2ccc(C(F)(F)F)cc2)c(NC2CCCCCC2)n1` (stereo not given), the growth was 8.32% (active) in test [1]; 54% in test [2]; 67.3% in test [3]; 74.1% in test [4]; 86.8% in test [5]; 69.3% in test [6]. Besides, the growth in test [7] was 94.7%; in test [8], -46.2% (active); in test [9] it was 26.1%; in test [10], 90.8%.

Consider `COc1ccc(OC)c(NC(=O)c2sc3nc4c(cc3c2N)C(=O)CCC4)c1`, for which the growth in test [1] was 61.7%; in test [2], 86.4%; in [3], 86.9%; in [4], 85.4%; in test [5], 110%; in test [6], 80.9%. The growth in [7] was 97.3%; in test [8], 93.5%; in [9] it was 93.9%; in test [10], 80.6%.

With `CN(C)CCN1C(=O)c2cccc3cc(N)cc(c23)C1=O`, the growth in [1] is 3.5% (active); in test [2], 17.4%; in test [3], 57%; in test [4] it was 18.3%; in [5] it was 37.8%; in [6], 21.1%. Also, the growth in [7] was 33.4%; in test [8], 5.64% (active); in test [9], 42%; in [10] it was 11.8%.

Turning to `CCOC(=O)c1ccc(NC(=O)Nc2ncc(Cl)cc2Cl)cc1`, the growth is 79.4% in test [1]; 111% in [2]; 94% in test [3]; 100% in test [4]; 104% in test [5]; 96.5% in [6]. Also, the growth in test [7] was 96.2%; in [8] it was 14.7%; in test [9], 94.7%; in [10] it was 102%.

For `COc1cc(Nc2ncnc(Nc3ccc4c(n3)NC(=O)C(C)(C)O4)n2)cc(OC)c1OC`, the growth in test [1] was 34.6%; in [2] it was 28.2%; in [3], 3.82% (active); in test [4] it was -86.6% (active); in test [5] it was -21% (active); in test [6], 19.6%. For the same compound, the growth in test [7] was -59.3% (active); in test [8] it was 30.2%; in [9], 40%; in test [10], 22.9%.

In the case of `O=C(Nc1ccccc1)Nc1cccc(-n2cc(-c3ccncc3)c(-c3ccc(O)c(Cl)c3)n2)c1`, the growth in test [1] is 24.4%; in test [2], 20.2%; in test [3], 15.6%; in test [4], 47%; in test [5] it was 71.7%; in test [6], -21.7% (active). In addition, the growth in [7] is 0.346% (active); in [8] it was 10.3%; in [9], 31.8%; in test [10] it was 24.7%.

`COc1cc(-c2cc(/C=C/C(=O)c3ccc(F)c(F)c3)[nH]n2)cc(OC)c1OC`: the growth was 29.8% in [1]; 72.5% in test [2]; 49.7% in [3]; 76.9% in [4]; 61.7% in [5]; 10.4% in test [6]. In addition, the growth in [7] was 65.6%; in test [8], 80.8%; in test [9], 67.9%; in test [10], 46.6%.

Regarding `C#Cc1ccc(-n2c(/C=C/c3ccc(O)c(OC)c3)nc3ncccc3c2=O)cc1`, the growth is 80% in test [1]; 95% in [2]; 98.5% in [3]; 100% in [4]; 95% in test [5]; 104% in test [6]. In addition, the growth in [7] is 97.2%; in [8], 87.8%; in test [9], 101%; in [10], 90.5%.

In the case of `CN(C)c1ccc(N=C2C=CC(=O)c3ccccc32)cc1`, the growth is 69.8% in test [1]; -11.2% (active) in test [2]; 59.5% in [3]; 81.2% in [4]; 73.9% in test [5]; 60.5% in [6]. In addition, the growth in test [7] is 88.7%; in test [8], 65.3%; in test [9], -18.2% (active); in test [10] it was 53.5%.

On to `CCOC(=O)N1C=CC2C=CC1C1C=CC=CC2N1C(=O)OCC` (stereo not given), for which the growth in test [1] is 47.8%; in test [2], 94.8%; in test [3] it was 87%; in [4], 86.8%; in [5], 101%; in [6], 116%. The growth in test [7] was 81.2%; in test [8], 87.7%; in test [9], 89.5%; in test [10] it was 86.2%.

In the case of `O=C(N/N=C\c1cc(Cl)ccc1[N+](=O)[O-])c1ccco1`, the growth is 102% in [1]; 125% in test [2]; 95% in [3]; 115% in test [4]; 99.3% in test [5]; 108% in test [6]. The growth in test [7] is 92.4%; in test [8] it was 95%; in test [9] it was 108%; in [10], 97%.

For `CCOC(=O)N1C/C(=C/c2ccc(OC)cc2)C(=O)/C(=C/c2ccc(OC)cc2)C1`, the growth is -2.17% (active) in test [1]; 34.2% in test [2]; 30.6% in test [3]; -44.4% (active) in test [4]; 38.2% in test [5]; 24.5% in [6]. In addition, the growth in test [7] was 39.4%; in [8] it was 42.9%; in [9] it was -40.8% (active); in test [10] it was 3.06% (active).
